By AC50 is commonly meant the concentration at which the activity in the assay is half-maximal.

“And” between values parts separate entries of the source, which are not always exact repeats. Equal values may be shown once. Inconclusive results are not listed. More than one record can exist for a structure, and the calls need not agree. The source made the active and inactive calls. The calls were made as follows: active = hit-call score of the fitted dose curve at least 0.9, where 1 is the maximum; inconclusive = response in the unintended direction; inactive = score below 0.9.

The target in the experiment is Cellular tumor antigen p53 (Homo sapiens) (UniProt P04637). Briefly: TOX21_p53_BLA_p4_ratio: Tox21 HCT-116 p53 Agonism Beta-lactamase Assay, Ratio, Phase 4 (AID 2283601). The source says: TOX21_p53_BLA_p4 is a cell-based, single-readout assay that uses HCT116, a human intestinal cell line, […] in a 1536-well plate.TOX21_p53_BLA_p4_ratio is an assay readout measuring reporter gene via receptor activity and designed using inducible reporter (beta lactamase induction) detected with GAL4 b-lactamase reporter gene. The signal is derived from the ratio of cleaved (ch2) to uncleaved (ch1)reporter gene substrate used as the measure of target activity.Data from the assay component TOX21_p53_BLA_p4_ratio was analyzed into 1 assay endpoint. This assay endpoint, TOX21_p53_BLA_p4_ratio, was analyzed in the positive analysis fitting direction relative to DMSO as the negative control and baseline of activity. Using a type of inducible reporter, gain-of-signal activity can be used to understand changes in the reporter gene as they relate to the gene TP53. Furthermore, this assay endpoint can be referred to as a primary readout, because this assay has produced multiple assay endpoints where this ratio serves a reporter gene function to understand target activity. To generalize the intended target to other relatable targets, this assay endpoint is annotated to the DNA binding intended target family, where the subfamily is tumor suppressor.
Chain of Cellular tumor antigen p53 (Homo sapiens) (P04637 whole entry, looked up, the tested form may be a part): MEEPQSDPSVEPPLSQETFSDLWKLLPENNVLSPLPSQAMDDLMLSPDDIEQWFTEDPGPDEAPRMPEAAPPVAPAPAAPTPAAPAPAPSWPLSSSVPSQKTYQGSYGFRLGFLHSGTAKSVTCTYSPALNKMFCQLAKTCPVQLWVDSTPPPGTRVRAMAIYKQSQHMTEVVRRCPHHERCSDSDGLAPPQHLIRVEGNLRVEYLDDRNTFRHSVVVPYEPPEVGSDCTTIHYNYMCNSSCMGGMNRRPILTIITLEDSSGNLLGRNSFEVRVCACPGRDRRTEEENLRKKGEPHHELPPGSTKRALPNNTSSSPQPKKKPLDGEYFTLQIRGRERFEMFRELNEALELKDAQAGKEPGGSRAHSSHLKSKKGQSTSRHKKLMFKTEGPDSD
Thawing Method: Place 14 mL of pre-warmed thaw medium into a 15 mL of conical tub. Remove the vial of cells to be thawed from liquid nitrogen and thaw rapidly by placing at 37C in a water bath with gentle agitation for 1-2 minutes. Decontaminate the vial by wiping with 70% ethanol before opening in a biological safety cabinet. Transfer the vial contents drop-wise into 14 mL of thaw medium in a sterile 15-mL conical tub. Centrifuge cells at 900 rpm for 4 minutes and resuspend in thaw medium. Transfer contents to the T75 tissue culture flask containing Thaw Medium and place flask in a humidified 37C/5% CO2 incubator. Switch to growth medium at first passage.Propagation Method: Aspirate medium, rinse once in DPBS, add 0.25% Trypsin/EDTA and swirl to coat the cell evenly. Add an equal volume of Growth Medium to inactivate Trypsin after 2-3 minutes incubation at 37C. Centrifuge cells at 900 rpm for 4 minutes and resuspend in growth medium. Cell should be passage or fed at least twice a week.Assay Protocol: Harvest cells from culture in growth medium and resuspend in assay medium. 2.2 Dispense 4000 cells/5 uL/well into 1536-well black/clear bottom plates using a Multidrop dispenser. After the cells were incubated at 37C for 5 hours, 23 nL of compounds dissolved in DMSO were transferred to the assay plate by a PinTool resulting in a 217-fold dilution. Incubate the plates for 16 hours at 37C, 5% CO2. Add 1 uL of 6X LiveBLAzer FRET B/G (CCF4-AM) Substrate Mixture to each well using a BioRAPTR dispenser and incubate the plates at room temperature for 2 hours. Measure fluorescence intensity at 460 and 530 nm emission and 405 nm excitation by an Envision detector. Data is expressed as the ratio of 460nm/530nm emissions. Add 4 uL of Cell-titer Glo to each well using BioRAPTR and incubate the plates at room temperature for 2 hours. Measure fluorescence intensity by a VewLux plate reader.
Regarding `CCCCCCCC(=O)OCC(O)CO` (stereo not given), the result was inactive. Consider `Cc1ccc(N)c(S(=O)(=O)O)c1`, for which the result was inactive. The same measure, in the same setting: to `CCOC(=O)C(C#N)=C(c1ccccc1)c1ccccc1` belongs “inactive”; to `CCCC(=O)c1ccccc1`, “inactive”; to `OCC#CCO`, “inactive”. `CCCCCCCCCCCCCCN(CCO)CCO`: the result was inactive. With `[Cl][Au]([Cl])[Cl]`, the AC50 was 37.8 µM (active). `CC1C2CC(CC2C2CCCC(O)C2)C1(C)C` (stereo not given): the outcome was inactive. Still for that read-out and setting: to `CCO/C=C1\N=C(c2ccccc2)OC1=O` belongs “inactive”. The same measure, in the same setting: to `Cc1ccc2c(c1)C(=O)OC2=O` belongs “inactive”. The same measure, in the same setting: the entry for `CN1CCOCC1` is “inactive”.

`[O-]n1ccccc1=S.[O-]n1ccccc1=S.[Zn+2]`: the AC50 is 21.1 µM (active) [middle of 4 runs].

Take `C=Cc1ccc(C)cc1`: the result was inactive. Turning to `N[C@@H](Cc1cc(I)c(Oc2cc(I)c(O)c(I)c2)c(I)c1)C(=O)O`, the outcome was inactive and the AC50 is 39.8 µM (active). For the compound `C=C(C)C(=O)OCCOCCOCCOCCOC(=O)C(=C)C`, the outcome was inactive.

As for `CC(C)(CO)[C@@H](O)C(=O)NCCC(=O)O`, the outcome was inactive. As for `C[C@H]1C[C@@H](O)CC(C)(C)C1`, the outcome was inactive. Regarding `O=C(CS)OCCOC(=O)CS`, the AC50 is 53.3 µM (active). As to `Cc1cc(C)nc(NS(=O)(=O)c2ccc(N)cc2)n1`, the result was inactive. On the same count and under the same terms, the entry for `C#CC(C)N(C)C(=O)Nc1ccc(Cl)cc1` (stereo not given) is “inactive”; for `OCCCCC(O)CO` (stereo not given) it is “inactive”. Still for that read-out and setting: to `CCCCCCCCCCCCCCCC(=O)OC/C=C(C)/C=C/C=C(C)/C=C/C1=C(C)CCCC1(C)C` belongs “inactive”.

`CCc1cc(Cc2cc(CC)cc(C(C)(C)C)c2O)c(O)c(C(C)(C)C)c1`: the AC50 was 10.8 µM (active). For the compound `Cc1ncc[nH]1`, the result was inactive. For the compound `Cc1cc(CCC(=O)OCCOCCOCCOC(=O)CCc2cc(C)c(O)c(C(C)(C)C)c2)cc(C(C)(C)C)c1O`, the result was inactive.

`COC(CC(C)CCCC(C)(C)O)OC` (stereo not given): the result was inactive. Take `CC(C)(C)c1ccc(C(=O)O)cc1`: the result was inactive. Take `CCCSc1ccc2nc(NC(=O)OC)[nH]c2c1`: the AC50 was 339 nM (active) and 175 nM (active). Consider `CC(C=O)Cc1ccc(C(C)(C)C)cc1` (stereo not given), for which the outcome was inactive.

Turning to `COCCOCCOCCO`, the result was inactive. Same read-out and setting: the entry for `C[Si](C)(C)O[Si](C)(C)C` is “inactive”; for `O=C(Nc1ccc2c(c1)Cc1ccccc1-2)C(F)(F)F` it is “inactive”. On to `O=[N+]([O-])c1ccc(O)cc1C(F)(F)F`, for which the AC50 was 45.6 µM (active). Consider `COc1ccc(N=Nc2cc(C)c(N=Nc3ccc(S(=O)(=O)O)cc3)cc2OC)cc1`, for which the result was inactive. Same read-out and setting: the entry for `CCCN(CCC)S(=O)(=O)c1ccc(C(=O)O)cc1` is “inactive”. Take `Nc1ccc(N)c2c1C(=O)c1ccccc1C2=O`: the AC50 is 13 µM (active). With `C=C(CC(=O)O)C(=O)O`, the result was inactive.

For `Nc1ccn([C@H]2CS[C@@H](CO)O2)c(=O)n1`, the outcome was inactive. Consider `O=C(O)COCC(=O)O`, for which the outcome was inactive.
